T cruzi growth-1 – T. cruzi intracellular proliferation inhibitors, primary screen, cell-based, beta-gal Tulahuen parasites, NIH3T3 host, luminescence | T. cruzi beta-gal in NIH3T3, GalScreen luminescence, 90 h | inhibition, % at 8.34 µM | 77,000 compounds, 5.9% hits;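 active means mean inhibition above about 93%, with at least 55% of replicates each passing it, limit read from the data, passing the limit was not always enough; inconclusive means only one of those two conditions holds; inactive means neither condition holds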
C diff growth – C. difficile growth inhibitors, primary screen, HTS | 86,000 compounds, 0.25% hits | growth activity, negative = inhibition, % at 16 µg/mL (by protocol) | Clostridium difficile clinical isolate growth, OD600, 24 h; hits give low values;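 active means mean growth activity at or below -80% and every replicate also at or below -80%; inconclusive means mean at or below -80% but some replicate above -80%; inactive means mean growth activity above -80%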;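 further: 0% = DMSO wells and -100% = levofloxacin 16 µg/mL wells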
T cruzi growth-2 – T. cruzi intracellular proliferation inhibitors, confirmation, cell-based, NIH3T3 host, beta-gal parasite, luminescence, cherry-pick; shares compounds with T cruzi growth-1; T. cruzi beta-gal in NIH3T3, GalScreen luminescence, 90 h; inhibition, % at 8.35 µM; 5,600 compounds, 72% hits; AID 651739, 2012;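 active means mean replicate inhibition above about 95% and at least 55% of replicates individually reaching it, limit read from the data; inconclusive means only one of the two criteria is met; inactive means neither criterion is met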
T cruzi growth-3 – inhibitors of intracellular T. cruzi replication, confirmation, NIH3T3 host cells, beta-gal parasites, cherry-pick, set 2; 5,600 compounds, 21% hits; inhibition, % at 2.09 µM; shares compounds with T cruzi growth-1; T. cruzi beta-gal in NIH3T3, GalScreen luminescence, 90 h; AID 651740, 2012;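 active means mean inhibition above about 95%, with at least 55% of replicates also reaching it, limit read from the data; inconclusive means meets just one of the two conditions; inactive means meets neither condition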;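 further: plate controls were neutral control median for no effect and positive control median for full effect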
3T3 cytotox – cytotoxicity in mouse NIH/3T3 fibroblasts, confirmation, cytotoxicity control for T. cruzi proliferation inhibitor project, cell-based, cherry-pick, single point; 5,600 compounds, 14% hits; NIH/3T3 viability, CellTiter-Glo ATP luminescence, 90 h; shares compounds with T cruzi growth-1; cytotoxicity (signal decrease), % at 8.35 µM;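 active means mean signal decrease across replicates above about 35% based on untreated-well scatter, with enough replicates individually passing, limit read from the data; inconclusive means no rule stated though some were filed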;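 further: 0% = median of neutral control wells and 100% = median of positive control wells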
3T3 cytotox 2 – NIH/3T3 fibroblast cytotoxicity, confirmation, cytotoxicity control, cell-based, cherry-pick, single point, set 2 | shares compounds with T cruzi growth-1 | NIH/3T3 viability, CellTiter-Glo ATP luminescence, 90 h | inhibition, % at 24.9 µM | 5,600 compounds, 56% hits | AID 651744, 2012;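 active means mean loss of cell viability signal at or above a set limit, and enough replicates individually reaching it; inconclusive means meets only the mean limit or only the replicate share; inactive means meets neither condition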;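 further: 0% = median of neutral control wells and 100% = median of positive control wells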
* = called active by the depositor; ? = inconclusive; . = no result given. The entries come from a sample that favours hits as a whole.

SMILES | T cruzi growth-1 | C diff growth | T cruzi growth-2 | T cruzi growth-3 | 3T3 cytotox | 3T3 cytotox 2
COc1ccc(NC(=O)Nc2ccc3c(c2)C(=O)N([C@H](C)CO)C[C@H](C)[C@H](CN(C)S(=O)(=O)c2ccc(C)cc2)OCCCC[C@@H](C)O3)cc1 | -6.7 | . | . | . | . | .
CC(C)NC(=O)Nc1ccc2c(c1)C(=O)N([C@@H](C)CO)C[C@@H](C)[C@@H](CN(C)S(=O)(=O)c1ccc(Cl)cc1)OCCCC[C@@H](C)O2 | 107.6* | 2.2 | 101.0* | 41.4 | -13.4 | -0.2
Cc1ccccc1S(=O)(=O)N1[C@H](C#N)[C@@H](c2ccccc2)[C@H]1CO | 18.9 | -4.3 | . | . | . | .
CN1c2ccc(-c3ccc(F)cc3)cc2[C@H]2[C@H](CCN2C(=O)Nc2cc(F)ccc2F)[C@H]1CO | 15.2 | 55.7 | . | . | . | .
C[C@@H]1CCCCO[C@H](CN(C)Cc2ccc(C(F)(F)F)cc2)[C@H](C)CN([C@@H](C)CO)C(=O)c2cc(NC(=O)Nc3cccc4ccccc34)ccc2O1 | ? | -0.1 | 102.6* | 109.0* | ? | 16.9
N#C[C@@H]1[C@@H](c2ccc(C#Cc3ccc(F)cc3)cc2)[C@H](CO)N1C(=O)C1CCCC1 | 91.7 | 6.8 | . | . | . | .
CO[C@H]1CN(C)C(=O)c2cc(NC(=O)C3CCC3)ccc2OC[C@@H](C)N(Cc2cccnc2)C[C@@H]1C | 103.1* | . | 61.5 | -6.1 | 8.4 | 5.7
C[C@@H]1CN([C@H](C)CO)S(=O)(=O)c2ccc(Br)cc2O[C@@H]1CN(C)S(=O)(=O)c1ccc(F)cc1 | 87.4 | . | . | . | . | .
C[C@@H]1CN([C@@H](C)CO)C(=O)c2cc(C#CCN(C)C)cnc2O[C@H]1CN(C)Cc1ccc(C(=O)O)cc1 | -33.9 | -1.0 | . | . | . | .
Cc1noc(C)c1S(=O)(=O)Nc1ccc2c(c1)C(=O)N([C@H](C)CO)C[C@H](C)[C@H](CN(C)Cc1ccc(C(=O)O)cc1)OCCCC[C@@H](C)O2 | 19.5 | -6.9 | . | . | . | .
CC(C)C#Cc1ccc([C@H]2[C@@H](C#N)N(C(=O)c3cccc(F)c3)[C@@H]2CO)cc1 | 97.8* | 0.2 | 99.4* | 107.9* | 3.9 | 38.3
CN(C)CC#Cc1ccc([C@H]2[C@H](CO)N3C(=O)CN(C(=O)Cc4cccnc4)C[C@@H]23)cc1 | . | 1.2 | . | . | . | .
CO[C@@H]1CN(C)C(=O)c2ccc(NC(=O)NC(C)C)cc2OC[C@@H](C)N(S(C)(=O)=O)C[C@@H]1C | . | -6.3 | . | . | . | .
C[C@H](CO)N1C[C@H](C)[C@H](CN(C)Cc2cncnc2)Oc2cc(/C=C/c3ccccc3)ccc2S1(=O)=O | 74.5 | 1.2 | . | . | . | .
CCCN(C)C[C@@H]1Oc2cc(C3=CCCC3)ccc2S(=O)(=O)N([C@H](C)CO)C[C@@H]1C | 26.5 | . | . | . | . | .
O=C(C[C@@H]1C[C@@H]2c3cc(NS(=O)(=O)c4ccc(F)cc4)ccc3O[C@@H]2[C@@H](CO)O1)N1CCCCC1 | . | -7.5 | . | . | . | .
C[C@@H]1CN([C@@H](C)CO)C(=O)c2cc(C#CC3CCCC3)cnc2O[C@@H]1CN(C)C(=O)Nc1ccccc1 | 63.2 | 12.0 | . | . | . | .
C[C@@H]1CN([C@@H](C)CO)C(=O)Cc2cc(NC(=O)NC3CCCCC3)ccc2O[C@@H]1CN(C)C(=O)Nc1ccccc1 | 1.4 | -9.0 | . | . | . | .
CO[C@H]1CN(C)C(=O)c2cc(NC(=O)NC(C)C)ccc2OC[C@@H](C)N(C(=O)NC(C)C)C[C@@H]1C | -81.8 | -4.0 | . | . | . | .
O=C(Nc1ccc2c(c1)OCO2)N[C@@H]1CC[C@H](CCNC(=O)C2CCC2)O[C@@H]1CO | . | 2.3 | . | . | . | .
COCC(=O)Nc1ccc2c(c1)C(=O)N(C)C[C@H](OC)[C@H](C)CN(Cc1cccnc1)[C@H](C)CO2 | 74.0 | . | . | . | . | .
CCS(=O)(=O)N1CCCCN2[C@H](CO)[C@H](c3ccc(-c4ccccc4)cc3)[C@H]2C1 | 84.0 | -10.8 | . | . | . | .
OC[C@@H]1[C@@H](c2ccc(C#Cc3ccccc3F)cc2)[C@@H]2CN(CC3CCOCC3)CCCCN12 | 72.2 | -12.4 | . | . | . | .
COc1cccc(CN(C)C[C@@H]2OCc3ccccc3-c3c(n(C)c4ccccc34)C(=O)N([C@H](C)CO)C[C@H]2C)c1 | . | -7.9 | . | . | . | .
C[C@@H]1CN([C@@H](C)CO)C(=O)c2cc(NC(=O)Nc3ccc(F)cc3)ccc2O[C@@H](C)CCCCO[C@H]1CN(C)CC1CCCCC1 | 114.9* | 7.0 | 92.3 | 78.3 | 8.7 | 104.0*
SMILES | T cruzi growth-1 | C diff growth | T cruzi growth-2 | T cruzi growth-3 | 3T3 cytotox | 3T3 cytotox 2
C[C@@H]1CCCCO[C@H](CN(C)Cc2ccncc2)[C@H](C)CN([C@H](C)CO)C(=O)c2cc(NS(C)(=O)=O)ccc2O1 | 7.7 | -2.5 | . | . | . | .
C[C@H](CO)N1C[C@H](C)[C@@H](CN(C)Cc2ccc3c(c2)OCO3)OCCCC[C@H](C)Oc2ccc(NC(=O)c3ccncc3)cc2C1=O | 102.9* | -2.8 | 1.6 | 1.1 | -25.1 | -16.8
CC=Cc1ccc2n(c1=O)C[C@@H]1[C@@H](CO)[C@H](C(=O)NCCc3cn(C)cn3)N(C(=O)C3CCCC3)[C@H]21 (mixture of isomers) | . | 1.2 | . | . | . | .
O=C(Nc1cccc(F)c1)N[C@H]1CC[C@H](CCNS(=O)(=O)c2cccc(Cl)c2)O[C@H]1CO | 162.5* | . | 103.2* | 30.2 | -14.9 | -0.9
O=C(NCCN1CCCCC1)[C@@H]1N[C@@H]2c3ccc(-c4ccncc4)c(=O)n3C[C@@H]2[C@H]1CO | 101.3* | . | -17.1 | -10.7 | -9.4 | -25.6
O=C(c1ccc(F)cc1)N1CCCCN2[C@H](C1)[C@@H](c1ccc(-c3ccc(F)cc3)cc1)[C@@H]2CO | 97.7* | 31.2 | 103.0* | 51.5 | 42.5* | 103.2*
CCC(=O)Nc1ccc2c(c1)C(=O)N(C)C[C@@H](OC)[C@H](C)CN(C(=O)NC(C)C)[C@@H](C)CO2 | -1.6 | -0.4 | . | . | . | .
CC(C)CC#Cc1ccc2c(c1)O[C@@H](CN(C)C(=O)c1ccccc1)[C@H](C)CN([C@H](C)CO)S2(=O)=O | . | 21.8 | . | . | . | .
COc1ccc(NC(=O)N2CCCCN3[C@H](CO)[C@@H](c4ccc(C#Cc5ccccc5)cc4)[C@@H]3C2)cc1 | 112.3* | 47.8 | 91.2 | 94.6 | 36.9* | 104.2*
C[C@H](CO)N1C[C@H](C)[C@@H](CN(C)Cc2ccc3c(c2)OCO3)OCCCC[C@H](C)Oc2ccc(NC(=O)Nc3cccc4ccccc34)cc2C1=O | ? | . | 103.2* | 110.5* | 33.2 | 42.1*
COc1cccc(-c2ccc([C@H]3[C@@H](CO)N4CCCCN(CC5CC5)C[C@@H]34)cc2)c1 | 93.4 | 6.5 | . | . | . | .

Source: PubChem (Broad Institute)
